From PubChem BioAssay (NCI)
Compounds without any hit were thinned out: in the full panel of roughly 79,000, 15% have a hit. The source made the active and inactive calls. Rule as the data show it: active = growth inhibition above about 70%; inactive = the rest.

Experiments:
[1] = NCI Yeast Anticancer Drug Screen. Data for the rad50 strain (AID 155);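 also: 0% = growth of vehicle-only cultures of the same strain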; conditions: S. cerevisiae rad50 strain growth inhibition, stronger effect = higher value
Procedure, shortened: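 Cells are treated with compound, grown, and their growth is then scored against vehicle-only cultures of the same repair-deficient yeast strain.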

[2] = NCI Yeast Anticancer Drug Screen. Data for the mec2-1 strain (AID 157); conditions: S. cerevisiae mec2-1 strain, stronger effect = higher value
Procedure, shortened: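 Yeast mec2-1 mutant treated with compound. Readout: growth inhibition vs vehicle controls.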

[3] = NCI Yeast Anticancer Drug Screen. Data for the sgs1 mgt1 strain (AID 161);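 also: 0% = growth of cultures given vehicle only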; conditions: S. cerevisiae sgs1 mgt1 strain, stronger effect = higher value
Procedure, shortened: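 Inhibition of yeast growth, normalised to vehicle-treated controls, is reported for a strain bearing genetic alterations in DNA damage repair.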

[4] = NCI Yeast Anticancer Drug Screen. Data for the cln2 rad14 strain (AID 165);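 also: 0% = growth equal to vehicle treated cultures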; conditions: S. cerevisiae cln2 rad14 strain, stronger effect = higher value
Procedure, shortened: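 cln2 rad14 yeast strain; compound exposure; growth inhibition read vs vehicle controls.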

[5] = NCI Yeast Anticancer Drug Screen. Data for the bub3 strain (AID 167); conditions: S. cerevisiae bub3 mutant strain, stronger effect = higher value
Procedure, shortened: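 Part of a panel of yeast mutants defective in DNA damage repair or cell cycle regulation. Each strain is grown with compound, and inhibition is calculated relative to solvent-treated cultures.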

[6] = NCI Yeast Anticancer Drug Screen. Data for the mlh1 rad18 strain (AID 175); conditions: S. cerevisiae mlh1 rad18 strain growth inhibition, stronger effect = higher value
Procedure, shortened: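 Yeast w/ defined DNA-repair lesions; compound exposure; growth vs vehicle controls → % inhibition.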

[7] = at 5.0 µM (retest, dose inferred, filed as 0.5)
[8] = at 50.0 µM (retest, dose inferred, filed as 5.0)

Measured: growth inhibition

CCCCCCN(CCCCCC)CCC(=O)c1ccc2cc(Br)c3ccccc3c2c1
active: [1]; [8] 85% | [1]; at 50.0 µM 98.6% | [2]; [8] 95% | [2]; at 50.0 µM 98.6% | [3]; [7] 75% | [3]; [8] 94% | [3]; at 50.0 µM 97.9% | [4]; [8] 87% | [4]; at 50.0 µM 96.8% | [5]; [8] 92% | [5]; at 50.0 µM 98.6% | [6]; [8] 84% | [6]; at 50.0 µM 97.7%
inactive: [1]; [7] 26% | [2]; [7] 38% | [4]; [7] 8% | [5]; [7] 20% | [6]; [7] 43%

CCOC(=O)C1SC(=Nc2ccc(Cl)cc2)N=C1C (configuration not stated)
active: [1]; at 50.0 µM 88.8% | [2]; at 50.0 µM 91.7% | [3]; [8] 71% | [3]; at 50.0 µM 89.8% | [4]; at 50.0 µM 90% | [5]; at 50.0 µM 88.8% | [6]; at 50.0 µM 89.6%
inactive: [1]; [7] 14% | [1]; [8] 56% | [2]; [7] 27% | [2]; [8] 37% | [3]; [7] 26% | [4]; [7] 11% | [4]; [8] 66% | [5]; [7] 19% | [5]; [8] 69% | [6]; [7] 34% | [6]; [8] 66%

O=[N+]([O-])/C(C(Cl)=C(Cl)Cl)=C(/Nc1ccccc1)Sc1ccccc1
active: [1]; [8] 99% | [2]; [8] 99% | [2]; at 50.0 µM 70.2% | [3]; [8] 99% | [4]; [8] 99% | [5]; [8] 99% | [6]; [7] 78% | [6]; [8] 99% | [6]; at 50.0 µM 84.8%
inactive: [1]; [7] 62% | [1]; at 50.0 µM 17.1% | [2]; [7] 41% | [3]; [7] 64% | [3]; at 50.0 µM 66.5% | [4]; [7] 49% | [4]; at 50.0 µM 23.8% | [5]; [7] 51% | [5]; at 50.0 µM 64.2%

COc1cccc2c1C(=O)c1c(O)c(COC3CC(N)C(O)C(C)O3)cc(O)c1C2=O (configuration not stated)
active: [1]; [8] 89% | [1]; at 50.0 µM 96.7% | [2]; [8] 96% | [2]; at 50.0 µM 73% | [3]; [8] 80% | [3]; at 50.0 µM 99.3% | [5]; at 50.0 µM 98% | [6]; at 50.0 µM 98.3%
inactive: [1]; [7] 14% | [2]; [7] 14% | [3]; [7] 13% | [4]; [7] 3% | [4]; [8] 42% | [4]; at 50.0 µM 50.6% | [5]; [7] 7% | [5]; [8] 40% | [6]; [7] 12% | [6]; [8] 53%

Cc1nc(N2N=C(c3ccc(Cl)cc3)CCC2=O)sc1[N+](=O)[O-]
active: [1]; [8] 85% | [1]; at 50.0 µM 85% | [2]; at 50.0 µM 86.5% | [3]; [8] 71% | [3]; at 50.0 µM 83.7% | [4]; at 50.0 µM 82% | [5]; [8] 88% | [5]; at 50.0 µM 84% | [6]; [8] 92%
inactive: [1]; [7] 10% | [2]; [7] 13% | [2]; [8] 65% | [3]; [7] -1% | [4]; [7] 12% | [4]; [8] 46% | [5]; [7] 10% | [6]; [7] -12% | [6]; at 50.0 µM 65.2%

CCN(CC)CCOC(=O)c1ccc(N=Nc2cc(Cl)c(C)cc2O)cc1
active: [1]; [8] 98% | [1]; at 50.0 µM 99.3% | [2]; [8] 99% | [2]; at 50.0 µM 99.2% | [3]; [8] 99% | [3]; at 50.0 µM 95.2% | [4]; [8] 98% | [4]; at 50.0 µM 99% | [5]; [8] 99% | [5]; at 50.0 µM 99.1% | [6]; [8] 99% | [6]; at 50.0 µM 99.1%
inactive: [1]; [7] 26% | [2]; [7] 29% | [3]; [7] 55% | [4]; [7] 13% | [5]; [7] 58% | [6]; [7] 28%

O=C1C(=O)N(c2cc(Cl)ccc2Cl)C(=O)C(=O)C1c1nc2ccccc2o1
active: [4]; at 50.0 µM 81.2%
inactive: [1]; [7] 4% | [1]; [8] 4% | [1]; at 50.0 µM 53.2% | [2]; [7] 15% | [2]; [8] 15% | [2]; at 50.0 µM 37.9% | [3]; [7] 22% | [3]; [8] 22% | [3]; at 50.0 µM 36.8% | [4]; [7] 10% | [4]; [8] 10% | [5]; [7] 2% | [5]; [8] 2% | [5]; at 50.0 µM 57.1% | [6]; [7] 12% | [6]; [8] 12% | [6]; at 50.0 µM 31.9%

CCCCCCCCCCCCCCCCCCOP(=O)([O-])OC1CC[N+](C)(C)CC1
active: [1]; [7] 93% | [1]; [8] 99% | [1]; at 50.0 µM 90% | [2]; [7] 98% | [2]; [8] 99% | [2]; at 50.0 µM 92.5% | [3]; [7] 98% | [3]; [8] 99% | [3]; at 50.0 µM 91% | [4]; [7] 96% | [4]; [8] 99% | [4]; at 50.0 µM 90.2% | [5]; [7] 97% | [5]; [8] 99% | [5]; at 50.0 µM 89% | [6]; [7] 97% | [6]; [8] 99% | [6]; at 50.0 µM 92.5%

COc1ccc(-n2c(=O)c3[nH]c(=S)[nH]c3n(-c3ccc(OC)cc3)c2=S)cc1
inactive: [1]; [7] 21% | [1]; [8] 25% | [1]; at 50.0 µM 25.5% | [2]; [7] 1% | [2]; [8] 16% | [2]; at 50.0 µM 44% | [3]; [7] 7% | [3]; [8] 23% | [3]; at 50.0 µM -47.7% | [4]; [7] 3% | [4]; [8] 25% | [4]; at 50.0 µM -1% | [5]; [7] -44% | [5]; [8] 13% | [5]; at 50.0 µM -41.8% | [6]; [7] 14% | [6]; [8] 19% | [6]; at 50.0 µM -29.9%
